# S2 tox – cell viability loss in ATXN counter-screen; S2 cells (HEK-293 line with an ATXN2-luciferase reporter) viability, CellTiter-Fluor protease fluorescence, 24 h; Potency, µM (series often up to 56.7 µM), actives largely listed as cytotoxic; 0.49% of 400,000 active; AID 651635; note: nearly all actives have a fitted effect of over 40% in size
# HTT cytoprotect – cytoprotection in Huntington HTT-Q103 PC12 cell model. PC12 HTT-Q103 induced, cytoprotection, ATP luminescence, 40 h. Potency, µM (series often up to 56.4 µM), for the others: cytoprotection (ATP increase), usual class: activators. 0.14% of 230,000 active. AID 1471; note: % of control where 0% means no effect; nearly all actives have a fitted effect of over 45% in size
#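 Compounds added alongside 100 nM tebufenozide, which induces toxic Q103 huntingtin exon 1-GFP in stable PC12 cells; surviving cells quantified by luminescent ATP measurement. Medium: phenol red-free DMEM, 5% equine and 5% calf serum.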
# HepG2 tox – kills HepG2 cells in TGF-b inhibitor counter-screen; Potency, µM (top dose mostly 46.1 µM), for the others: at the top dose activity change, negative = cytotoxicity, usual class: cytotoxic; AID 588856; 0.76% of 410,000 active; HepG2 CAGA-GFP viability, ATP luminescence, 18 h
#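 CellTiter-Glo luminescence gave cytotoxicity after 18 hours at 37 degrees C. The cells were HepG2 CAGA-GFP in 1% FBS DMEM, stimulated with 500 pg/mL TGF-beta after compound addition. %Activity was normalised to no-cell wells (complete cell-killing) and DMSO (no toxicity), and curves were fitted and classified.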
# ATXN2 expr inh – reduces ATXN2 reporter expression in HEK-293 cells. HEK-293 ATXN2-luciferase reporter, luminescence, 24 h. Potency, µM (highest dose often 57 µM), for inactives: top-dose activity change, negative = inhibition, usual class: inhibitors. 0.72% of 360,000 active. AID 1745845; note: % is set by controls: 0 for no effect and ±100 for the full control effect; nearly all actives have a fitted effect of over 55% in size
#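 qHTS (up to 57 uM final) was run with 24 h compound exposure of reporter cells at 37 °C. Each well was multiplexed: SteadyGlo luminescence measured ATXN2-luciferase expression after a fluorogenic Gly-Phe-AFC viability readout (25 uM final).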
# HTT aggregate – inhibitors of mutant huntingtin aggregate formation in PC12 cells | AID 1688 | Potency, µM (top dose mostly 46.1 µM), inactives show at the top dose activity change, negative = inhibition, actives largely listed as inhibitors | PC12 HttQ103-GFP aggregates, Acumen cytometry, 40 h | 1.1% of 220,000 active; note: % is set by controls: 0 for no effect and ±100 for the full control effect; nearly all actives have a fitted effect of over 60% in size
#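 Ecdysone-promoter PC12 model expressing HTT exon 1 Q103 fused to GFP, induced by tebufenozide at 100 nM final. Compounds titrated; aggregates sized 1–25 µm scored on a 488 nm laser cytometer.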
# TGFb SMAD3 inh – inhibitors of TGF-b signaling | HepG2 CAGA-GFP TGF-b/SMAD3 reporter, GFP fluorescence, 18 h; TGF-beta stimulated, 500 pg/mL final | 1.2% of 410,000 active | Potency, µM (doses to about 46.1 µM), inactives show top-dose activity, negative = inhibition, hits mostly inhibitors | AID 588855; note: % is set by controls: 0 for no effect and ±100 for the full control effect; nearly all actives have a fitted effect of over 65% in size
#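 TGF-beta reporter screen: HEPG2 CAGA-GFP, 1% FBS, 500 pg/mL TGF-beta final, 18 h; per-cell GFP summed per well; curves fitted and categorized by class.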
# Starred values were filed as active, the others as inactive; i = inactive; ? = inconclusive; / = no result given; [ ] = dose if it differs, or a comment. Shown are actives, neighbours in structure and some others; about 2.8% of the full set was active somewhere. Calls come from the whole dose curve; as a rule, active = well fitted curve in the direction sought with a large enough effect; inconclusive = small, poorly fitted or top-dose-only effect, or another doubt; inactive = no such curve, though single readings can be large; an effect the other way counts as inactive or inconclusive. Potency is the fitted concentration of half-maximal effect.
SMILES,S2 tox,HTT cytoprotect,HepG2 tox,ATXN2 expr inh,HTT aggregate,TGFb SMAD3 inh
Cc1[nH]n(-c2ccccc2)c(=O)c1N=O,i,/,13.1%,-24.4%,0.631µM*,3.2%
CCCNC(=O)c1ccc2c(=O)c(O)c(-c3cccc(Br)c3)[nH]c2c1,i,-23.3%[10 µM],0.7%,22.4µM*,42.5%[9.22 µM],?
Cn1c(=O)c2c(nc(NCc3ccco3)n2C/C=C/c2ccccc2)n(C)c1=O,?,?,-31.7%,?,10µM*,3.98µM*
CCCCC[C@@H](C)N1C[C@H](COCc2ccccc2)Oc2cc(N3CC[C@H](N(C)C)C3)ccc2S1(=O)=O,25.1µM*,/,/,?,/,/
C=CC[N+]1([C@H]2C[C@H]3[C@@H]4CC[C@H]5C[C@H](O)[C@@H](N6CCOCC6)C[C@]5(C)[C@H]4CC[C@]3(C)[C@H]2OC(C)=O)CCCC1,/,-4.7%,/,/,-4.7%,/
OC(Cc1ccc2ccccc2n1)c1ccccc1 (stereo not drawn),/,/,-9.4%,/,/,2.1%
O=C1[C@@H]2[C@H]3[C@H](O)[C@H](O)C/C(=N/OCc4ccccc4)[C@@H]3CC[C@H]2C(=O)N1c1ccc(F)cc1F,/,1.8%[10 µM],/,/,/,/
CC(C)c1cccc2c([Si](C)(C)C)c3c(nc12)-c1cccc(=O)n1C3,/,-161.2%,/,/,/,/
O=C(CCCc1ccccc1)c1ccc2c(c1)OCCO2,i,-11.1%[10 µM],-34.8%,10µM*,4.4%,-15.8%
COc1ccc(Cc2c(-c3ccco3)nc3ccc(Cl)cn23)c(C)c1,i,/,-46.8%,-7.7%,/,22.4µM*
Cc1cccc(-n2c(=O)c3ccccc3n(Cc3ccccc3)c2=O)c1,i,/,-15.7%,-12.2%,/,-5.6%
CCOC(=O)C1=C(N)Oc2cc(O)ccc2C1c1cccc(Cl)c1 (stereo not drawn),i,/,2.8%,-15.4%,/,20µM*
C=C1C(=O)O[C@@H]2C3OC3(C)CC/C=C(\C)CC[C@@H]12 (stereo partly drawn),/,-11.6%[1.9 µM],/,/,/,/
CC(C)(C)C1CCC2(CC1)C(C#N)=C(SCC(=O)NC1CCCCC1)NC(=O)C2C#N (stereo not drawn),i,-36.6%[0.074 µM],-30.9%,-12.9%,11.2µM*,?
C=CC[C@@H](Cc1ccc(F)cc1)C(=O)OC[C@H]1CCCN1C(=O)[C@@H](CC=C)CC(=O)N(CCO)Cc1ccccc1,/,/,-24.7%,?,/,?
Nc1nc(N)c2nc(-c3ccccc3)c(N)nc2n1,/,-93.4%,-47.0%,-0.6%,3.6%,59.6%
C=C1C(=O)O[C@H]2C[C@H]1[C@@H](OC(C)=O)C/C(C)=C/CC/C(C)=C\CC[C@]2(C)O,7.94µM*,/,-102.5%,5.62µM*,/,3.16µM*
CC(=O)Nc1cc(-c2cccc(C(=O)NCCO)c2)cn2c(-c3cccc(C(F)(F)F)c3)cnc12,31.6µM*,/,-110.5%,?,/,?
CCS(=O)(=O)c1ncc(Cl)c(C(=O)N2CCN(c3cccc(Cl)c3)CC2)n1,/,/,3.16µM*,/,/,1µM*
Cc1ccc(CN2CCc3nnc(C(C)NC(=O)c4cc(F)ccc4F)n3CC2)o1 (stereo not drawn),i,/,/,/,/,/
COc1ccc(CN2C(=O)C(CC(=O)NC3CCCC3)CC(C(=O)N(C(C)C)C(C)C)=C2C)cc1 (stereo not drawn),i,/,9.0%,-2.0%,/,-2.5%
CCOc1c(OC(C)=O)ccc(/C=C/c2ccc3cccc(OC(C)=O)c3n2)c1[N+](=O)[O-],?,-83.4%,-74.0%,-1.1%,?,12.6µM*
C=CCC[C@@H](Cc1ccc(F)cc1)C(=O)OC[C@@H](Cc1c[nH]c2ccccc12)NC(=O)[C@@H](CC=C)CC(=O)N(CCO)Cc1ccccc1,?,/,-69.4%,?,/,12.6µM*
COc1ccc(/C=C(/C#N)c2nc(-c3ccc(Br)cc3)cs2)cc1,i,/,4.7%,-7.4%,/,22.0%
O=C(NCc1ccncc1)c1ccc(OCc2ccccc2)cc1,?,/,-14.8%,-14.3%,/,-7.1%
SMILES,S2 tox,HTT cytoprotect,HepG2 tox,ATXN2 expr inh,HTT aggregate,TGFb SMAD3 inh
CC[C@@]1(c2ccccc2OC)C(=O)N(C(=O)OC)N1C(=O)OC,i,/,-9.2%,13.0%,/,?
O=C(/C=C/c1cccc([N+](=O)[O-])c1)NCCSCc1ccc(Cl)cc1Cl,i,-2.9%[10 µM],-26.4%,?,-3.1%,12.6µM*
COc1cc(N(C)C)c(OC)cc1C=C1C=CC=C1,/,/,-33.9%,/,/,?
O=C(COC(=O)c1ccc([N+](=O)[O-])o1)Nc1ccc(N2CCOCC2)cc1,i,/,-19.9%,8.3%,/,-10.0%
COc1cccc(-c2nnc3n2N=C(C(C)(C)C)CS3)c1,i,34.1%,-16.3%,?,2µM*,?
CCC/C=C/c1ccc(CN2C(CC(C)C)C(=O)N(Cc3cn(CCC4OCCO4)nn3)CCS2(=O)=O)cc1 (stereo not drawn),/,/,-81.4%,?,/,?
O=C(O)c1cc(N/N=C/c2ccc3c(c2)OCCO3)ccc1Cl,i,-2.5%[10 µM],-11.7%,4.47µM*,-19.3%,-10.3%
O=[N+]([O-])c1ccc2nc(CO)[nH]c2c1,/,/,-22.3%,/,/,-15.2%
O=C1C(=O)c2c(ccc3ccccc23)-c2ccccc21,5.01µM*,/,-4.1%,3.16µM*,/,?
COc1ccc(C2C3C=CCCC3(C)C(=O)N2Cc2ccccc2)cc1Cl (stereo not drawn),/,/,-43.4%,/,/,14.1µM*
O=C(c1ccc(C(=O)N2CCC(N3CCCC3)CC2)c(Nc2ccccc2)c1)N1CCC(N2CCCC2)CC1,/,/,/,-7.3%,/,/
COC(=O)c1c(-c2ccccc2)c[nH]c1C,i,/,3.5%,25.8%,22.4µM*,24.0%
COc1cc(/C=C/C(=O)N2CCCCC2=O)cc(OC)c1OC,/,-4.1%[1.9 µM],/,/,/,/
CCOC(=O)C1=C(N)Oc2cc(O)ccc2C1c1cccnc1 (stereo not drawn),i,3.7%,-18.8%,6.9%,9.2%,-0.6%
CN(C)c1nc(C=C(C#N)C#N)c(Cl)n1-c1ccc(F)cc1,22.4µM*,-165.0%,8.91µM*,?,?,5.01µM*
COc1cc(CNC(=O)CCCCC=CC(C)C)ccc1O,/,/,/,7.1%,/,/
Oc1c(Cl)cc(Cl)cc1Sc1cc(Cl)cc(Cl)c1O,i,-52.7%,/,1.4%,10µM*,/
Cc1cc(=O)[nH]c(SCC(=O)Nc2ccccc2C)n1,i,13.7%[10 µM],2.2%,6.1%,-6.9%[9.22 µM],-1.5%
N#CC1=C(N)SC(N)=C(C#N)C1CCC1CCCCC1,/,9.5%[10 µM],/,/,0.891µM*,/
COc1ccc(-c2nn3c(-c4cc(C)[nH]n4)nnc3s2)cc1,/,/,3.2%,/,/,10.0%
C=C(CN(C)C)C(=O)c1ccc(OC2OC(COC(C)=O)C(OC(C)=O)C(OC(C)=O)C2OC(C)=O)cc1 (stereo not drawn),9.47µM*,/,-94.1%,?,/,?
C=CCc1ccccc1OCC(=O)N/N=C/c1ccc(OC(C)=O)cc1OC(C)=O,i,/,-2.9%,22.4µM*,-18.8%,1.6%
CC(C)Cc1csc(NC(=O)c2ccccc2Cl)c1C(=O)O,i,-15.2%[10 µM],5.2%,6.3%,2.2%,14.7%
